Reference: PubChem BioAssay AID651640 (Broad Institute, 2012)
Where “and” joins values, the source holds several entries; their conditions need not be identical. Equal values may be shown once. Among all 350,000 compounds or so, about 6,000 (1.7%) were called active. Another 5% or so got no clear call; they are omitted. This is one part of a sample in which actives are shown more often than they occur. Cut-off read from the data, not from the text of the source: active = CPE inhibition above about 20% (passing the limit was not always enough); inconclusive = no clear call, values can overlap the other calls; tested in BHK-21 cells. Some compounds were tested as several samples or in several runs, with calls that do not always agree.

test: inhibitors of DENV2 cytopathic effect, primary screen, cell-based, plate reader, single concentration (AID 651640); conditions: DENV2-infected cells, cytopathic effect rescue, at 9.99 µM, stronger effect = higher value;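 note: 0% = median of neutral control wells and 100% = median of positive control wells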

CPE inhibition, 17.4% (inactive) and 62.5% (active):
C[C@H](CO)N1C[C@H](C)[C@@H](CN(C)C(=O)c2cnccn2)Oc2ncc(Br)cc2C1=O

CPE inhibition, active:
CC1(Cc2cccc(C#N)c2)C(=O)Nc2ccc(-c3cccc(C(F)(F)F)c3)cc21 (configuration not stated) 94.5%
Cc1cccc(S(=O)(=O)N2CC[C@@H]3[C@H]2c2cc(C#Cc4ccc(F)cc4)ccc2N[C@@H]3CO)c1 65.6%
COC(=O)c1c(-c2ccc(OC)cc2)c2c(c3c4cc(OC)ccc4n(S(=O)(=O)c4ccc(F)cc4)c13)C(=O)N(C)C2 44.7%
Cc1ccc(CCN2CC(C(=O)NCCc3ccccc3)CC2=O)cc1 (configuration not stated) 34.2%
CN1c2ccc(Br)cc2[C@@H]2[C@@H](CCN2C(=O)C2CCCC2)[C@H]1CO 99.1%
CCC(=O)N1CC2(C1)CN(Cc1cc(F)ccc1F)[C@@H](CO)c1[nH]c3cc(OC)ccc3c12 47.6%
Fc1ccc(-c2csc(-c3ccc(C4SCCS4)cc3)n2)cc1F 38.4%
CCOC(=O)C1CCN(Cc2c(C(=O)N3CCOCC3)nc3c(C)cccn23)CC1 115%
COc1cccc(NC(=O)CN(C)C(=O)CSC(=S)N2CCCC2)c1 31.4%
CN1C(=O)c2cc(NC(=O)C3CCCC3)ccc2OC[C@@H]2O[C@@H](CC(=O)NCCc3ccncc3)CC[C@@H]21 26.3%

CPE inhibition, inactive:
COc1ccc(NC(=O)N(C)C[C@@H]2Oc3ccc(NC(=O)CCC(F)(F)F)cc3C(=O)N([C@@H](C)CO)C[C@H]2C)cc1 -3.47%
CCCNC(=O)[C@H]1[C@H](CO)[C@H]2Cn3c(ccc(-c4cccc(F)c4)c3=O)[C@@H]1N2C(=O)CC 0.06%
CC1(C)S[C@@H]2[C@H](NC(=O)COc3ccccc3)C(=O)N2C1C(=O)OCc1ccccc1 (some centres not stated) 9.26%
CO[C@H]1CN(C)C(=O)c2ccc(NC(=O)C3CC3)cc2OC[C@H](C)N(CCc2ccccc2)C[C@@H]1C 4.92%
COc1ccccc1-c1cn(CC[C@@H]2CC[C@H](NC(=O)c3ccccc3F)[C@H](CO)O2)nn1 4.94%
COc1ccc2c3c([nH]c2c1)[C@@H](CO)N(Cc1cccc(F)c1)CC31CN(CC2CC2)C1 2.63%
COc1ccccc1CCNC(=O)CN1C(=O)NC2(CCCC2)C1=O -7.14%
Cc1noc(C)c1NC(=O)Nc1ccc2c(c1)C(=O)N([C@H](C)CO)C[C@@H](C)[C@@H](CN(C)Cc1ccncc1)OCCCC[C@H](C)O2 1.93%
COc1ccc2c3c([nH]c2c1)[C@@H](CO)N(Cc1cc(F)ccc1F)CC31CN(C(=O)C2CCC2)C1 -7.65%
O=C(/C=C/c1ccc2c(c1)OCCO2)c1ccc(O)cc1 -0.309%
CN1C(=O)c2cc(NC(=O)Cc3ccccc3)ccc2OC[C@H]2O[C@H](CC(=O)NCc3ccc(Cl)cc3)CC[C@H]21 -3.46%
CCCNC(=O)N1C[C@@H](O)COC[C@H]2O[C@@H](CC(=O)NCCCN3CCOCC3)CC[C@@H]21 -1.62%
Cc1ccc(S(=O)(=O)NCC[C@@H]2CC[C@H](NC(=O)CC3CC3)[C@H](CO)O2)cc1 -2.24%
COc1ccc2c3c(n(C)c2c1)[C@@H](CO)N(C(C)=O)CC31CCN(C(=O)C2CC2)CC1 -6.89%
COCC(=O)N(C)C[C@@H]1Oc2ncc(-c3ccccc3OC)cc2C(=O)N([C@@H](C)CO)C[C@@H]1C 0.798%
CC=Cc1ccc2n(c1=O)C[C@@H]1[C@@H](CO)[C@H](C(=O)N3CCCCC3)[C@H]2N1C(=O)C1CCC1 (mixture of isomers) 1.43%
O=C(Cc1ccncc1)Nc1ccc2c(c1)[C@@H]1C[C@H](CC(=O)N3CCCCC3)O[C@H](CO)[C@@H]1O2 -1.67%
CCCN1[C@H](C(=O)N2CCCCC2)[C@@H](CO)[C@@H]2Cn3c(ccc(-c4ccccc4F)c3=O)[C@@H]21 0.279%
CCN1C(=O)N[C@@H](CCc2ccccc2)C(C(=O)OC)=C1C -5.47%
C[C@@H]1CN([C@H](C)CO)C(=O)c2cc(NS(=O)(=O)c3ccc(F)cc3)ccc2O[C@H]1CN(C)Cc1ccncc1 -0.549%
COc1ccc2c3c([nH]c2c1)[C@H](CO)N(C(=O)CN1CCOCC1)CC31CN(C(C)=O)C1 4.54%
CCCC(=O)Nc1ccc2c(c1)OC[C@H](C)N(C(=O)C1CCCC1)C[C@@H](C)[C@H](OC)CN(C)C2=O -8.69%
O=C(NCc1ccccc1)C1=C[C@H](C2CC2)C[C@H](OCc2ccc(CO)cc2)O1 -16.3% and 0.479%
CCOC(=O)[C@]12CCCC=C1N(Cc1ccc3c(c1)OCO3)C(=O)[C@H](CC(=O)N1CCN(C(=O)c3ccco3)CC1)C2 -2.94%
CC(C)NC(=O)N(C)C[C@@H]1Oc2c(NC(=O)c3cnccn3)cccc2C(=O)N([C@@H](C)CO)C[C@@H]1C -11.9%
O=C(O)c1ccccc1-c1cccc2nncn12 -0.993%
Cc1cc(C)n(CCNS(=O)(=O)c2ccc(Cl)cc2)n1 8.8%
C[C@@H]1CN([C@@H](C)CO)C(=O)c2cc(-c3ccccc3F)cnc2O[C@H]1CN(C)C(=O)C1CC1 -2.29%
CC(=O)N1[C@H](CO)[C@@H](c2ccc(-c3ccccc3)cc2)[C@H]1CNC(=O)C1CC1 -7.62%
CO[C@@H]1CN(C)C(=O)c2ccc(NS(=O)(=O)c3c(C)noc3C)cc2OC[C@H](C)NC[C@@H]1C -11.3%
C/C=C/c1ccc2c(c1)O[C@H](CN(C)C(=O)c1ccc3c(c1)OCO3)[C@@H](C)CN([C@H](C)CO)S2(=O)=O 19.1%
C[C@@H]1CN([C@@H](C)CO)S(=O)(=O)c2ccc(C#CC(C)(C)O)cc2O[C@H]1CN(C)C(=O)CN(C)C 14.1%
C[C@@H]1CN([C@H](C)CO)C(=O)c2cccc(NS(=O)(=O)c3ccc(Cl)cc3)c2O[C@@H]1CN(C)C(=O)Nc1cccc2ccccc12 -5.49%
CN1C(=O)c2cc(NC(=O)Nc3ccccc3Cl)ccc2OC[C@H]2O[C@H](CC(=O)NCCCN3CCOCC3)CC[C@H]21 -4.69%
COc1cccc(-c2ccc([C@H]3[C@H](CO)N4CCCCN(S(=O)(=O)c5cccs5)C[C@@H]34)cc2)c1 -2.61%
O=C(NCc1ccccc1)C1CCN(C(=O)Cc2ccccc2)CC1 -10.5%
O=C(C[C@@H]1CC[C@@H](NC(=O)CC2CC2)[C@H](CO)O1)NCc1ccc(-c2ccccc2)cc1 2.21%
C[C@H](CO)N1C[C@H](C)[C@@H](CN(C)S(=O)(=O)c2ccccc2)Oc2ccc(NC(=O)Nc3ccc(F)cc3)cc2CC1=O 13.5%
CCS(=O)(=O)N1[C@H](CO)[C@@H](c2ccccc2)C12CN(C(=O)C1CCC1)C2 -6.37%
C[C@@H]1CN([C@@H](C)CO)C(=O)c2cc(-c3cncnc3)cnc2O[C@@H]1CN(C)C(=O)c1ccccc1F 16.7%
O=C(N[C@@H]1C=C[C@@H](CC(=O)N2CCOCC2)O[C@H]1CO)c1ccccn1 -8.41%
Cc1noc(C)c1S(=O)(=O)N(C)C[C@@H]1OCCCC[C@@H](C)Oc2ccc(NC(=O)Nc3ccccc3)cc2C(=O)N([C@H](C)CO)C[C@@H]1C 3.34%
COc1cccc(C(=O)N2C[C@@H]3[C@H](c4ccccc42)[C@H](CO)N3Cc2ccccc2F)c1 6.58%
C[C@@H]1CN([C@@H](C)CO)C(=O)c2cc(NC(=O)Cn3cnnn3)ccc2O[C@H]1CN(C)Cc1ccc(C(F)(F)F)cc1 -5.69%
CCCNC(=O)C[C@@H]1CC[C@@H]2[C@H](COc3ccc(NC(=O)C4CCOCC4)cc3C(=O)N2C)O1 11.7%
CCc1nc2c(OCCOc3ccccc3)cccn2c1N(C)C(=O)c1ccc(OC)cc1 -6.78%
C[C@@H]1CN([C@@H](C)CO)C(=O)c2cc(NC(=O)Nc3ccc(C(F)(F)F)cc3)ccc2O[C@@H](C)CCCCO[C@H]1CN(C)C(=O)CCCN(C)C -0.11%
CO[C@H]1CN(C)C(=O)c2ccc(NS(C)(=O)=O)cc2OC[C@H](C)N(C(=O)C2CCC2)C[C@H]1C -2.45%
O=C(Nc1ccccc1)N[C@@H]1CC[C@H](CCn2cc(-c3ccccc3F)nn2)O[C@@H]1CO 10.9%
C[C@@H]1CN([C@H](C)CO)S(=O)(=O)c2ccc(-c3ccc(C(=O)N(C)C)cc3)cc2O[C@@H]1CN(C)C(=O)Nc1ccccc1F 2.86%
CCC(=O)N(C)C[C@@H]1Oc2cc(C#C[C@H](C)O)ccc2S(=O)(=O)N([C@H](C)CO)C[C@@H]1C 8.89%
COCC#Cc1ccc([C@H]2[C@H](CO)N3CCCCN(Cc4ccncc4)C[C@@H]23)cc1 3.44%
Cc1ccc(-c2ccc(CN3C(C(C)C)C(=O)N(Cc4cn(CCC5OCCO5)nn4)CCS3(=O)=O)cc2)cc1 (configuration not stated) 6.07%
COC(=O)C[C@@H]1C=C[C@@H](NS(=O)(=O)c2cccc(OC)c2)[C@@H](CO)O1 1.84%
COc1ccccc1S(=O)(=O)N[C@H]1CC[C@@H](CC(=O)NCc2cc(F)cc(F)c2)O[C@H]1CO -1.83%
Cc1noc(C)c1NC(=O)Nc1ccc2c(c1)CC(=O)N([C@@H](C)CO)C[C@@H](C)[C@H](CN(C)C(=O)NC1CCCCC1)O2 1.27%
